Data reported in PubChem BioAssay (EPA / NIEHS).
Where “and” joins values, the source holds several entries; their conditions need not be identical. Equal entries are not always repeated. A structure can be active in one record and inactive in another. Calls of active or inactive are those of the source. The calls were made as follows: active = hit-call score of the fitted dose curve at least 0.9, where 1 is the maximum; inactive = score below 0.9.

These molecules were tested on Monokine induced gamma interferon (MIG), CXCL9 (gene 4283) (assay: BSK_BE3C_MIG: BioMAP Diversity Plus: BE3C Assay for Monokine induced gamma interferon (MIG) Biomarker Activity (AID 2283035)). Conditions: primary human bronchial epithelial cells; actives raise or lower the signal.
Method: BSK_BE3C is a cell-based, multiplexed-readout assay that uses bronchial epithelial cell, a human lung primary cell, with measurements taken at 24 hours after chemical dosing in a 96-well plate.BSK_BE3C_MIG is an assay component measured in the BSK_BE3C assay. It measures MIG antibody related to regulation of gene expression using ELISA technology.Data from the assay component BSK_BE3C_MIG was analyzed into 1 assay endpoint. This assay endpoint, BSK_BE3C_MIG, was analyzed with bidirectional fitting relative to DMSO as the negative control and baseline of activity. Using a type of binding reporter, gain or loss-of-signal activity can be used to understand changes in the signaling as they relate to the gene CXCL9. Furthermore, this assay endpoint can be referred to as a primary readout, because this assay has produced multiple assay endpoints where this one serves a signaling function. To generalize the intended target to other relatable targets, this assay endpoint is annotated to the cytokine intended target family, where the subfamily is chemotactic factor.
The levels of cell surface (or secreted, indicated by the prefix "s") biomarker endpoints were measured by ELISA. Overt cytotoxicity to cells in confluent adherent cultures (all systems other than the BT system) was assessed by measuring total protein levels using sulforhodamine B (SRB) staining in parallel cultures at the time of biomarker measurements, indicated as SRB endpoints. For proliferation assays for adherent cell types, individual cell types are cultured at sub-confluence and relative cell numbers quantified by SRB staining at time points optimized for each system (48 h: 3C and CASM3C systems; 72 h: BT and HDF3CGF systems; 96 h: SAg system). SRB was performed by staining cells with 0.1% SRB after fixation with 10% TCA and reading wells at 560 nm.Viability and proliferation of PBMC (T cells) was quantified by Alamar Blue reduction for the SAg and BT systems. For PBMC viability (referred to as PBMC Cytotoxicity within the assay endpoint names), cells were plated (75,000/well in a 96-well plate) and then chemical samples added for 1 h before addition of activators, SEB and TSST-1 (20 ng/mL final concentration each). Cells were incubated for 90 h. Then, Alamar Blue (20 uL/well) (Invitrogen, Cat DAL1100) was added for 6 h, and the plates were read with a fluorescence microplate reader at 546/580 nm (excitation/emission). For PBMC proliferation, cells were plated and activated as above but incubated for only 16 h prior to addition of Alamar Blue. Plates were read after 6 h.

SMILES	outcome	AC50
FC(F)(F)C(F)(F)C(F)(F)C(F)(F)CCI	inactive	
FC(F)(F)C(F)(F)C(F)(F)N(C(F)(F)C(F)(F)C(F)(F)F)C(F)(F)C(F)(F)C(F)(F)F	inactive	
FC(F)(F)C(F)(F)C(F)(F)C(F)(F)C(F)(F)C(F)(F)C(F)(F)Br	inactive	
O=C(O)C(F)(F)C(F)(F)C(F)(F)F	inactive	
O=C(O)C=C(C(F)(F)F)C(F)(F)F	inactive	
OCC(F)(F)C(F)(F)C(F)(F)C(F)(F)C(F)(F)C(F)(F)F		45.1 µM (active) and 54.8 µM (active)
C=CC(=O)OCC(F)(F)C(F)(F)C(F)(F)C(F)(F)COC(=O)C=C		44.1 µM (active) and 46.5 µM (active)
OCC(F)(F)C(F)(F)C(F)(F)F	inactive	
FC1CC(F)(F)C(F)(F)C1(F)F (stereo not given)	inactive	
C=CC(F)(F)C(F)(F)C(F)(F)C(F)(F)C(F)(F)C(F)(F)C(F)(F)C(F)(F)C=C	inactive	
FC(F)(I)C(F)(F)C(F)(F)C(F)(F)I	inactive	48.9 µM (active)
O=S(=O)(OCCOC(F)(F)F)C(F)(F)F	inactive	
FC(F)(F)C(F)(F)C(F)(F)C(F)(F)C(F)(F)CCI	inactive	
FC(F)(F)C(F)(F)C(F)(F)CI	inactive	
CCCCCCOC(=O)c1ccccc1O	inactive	
CO[Si](OC)(c1ccccc1)c1ccccc1	inactive	
CCCCCCCOC(=O)c1ccccc1C(=O)OCCCCCCC	inactive	
CCc1ccc(C(c2ccc(CC)cc2)C(Cl)Cl)cc1	inactive	
OCC(F)(F)C(F)(F)C(F)(F)C(F)F	inactive	
CCN(CC)c1ccc2c(C)cc(=O)oc2c1	inactive	

SMILES	outcome	AC50
O=C(O)C(F)(OC(F)(F)C(F)(OC(F)(F)C(F)(F)C(F)(F)F)C(F)(F)F)C(F)(F)F (stereo not given)	inactive	
FC(F)(Br)C(F)(F)C(F)(F)C(F)(F)C(F)(F)C(F)(F)Br	inactive	
COC(=O)CCC(F)(F)C(F)(F)C(F)(F)C(F)(F)F	inactive	
O=C(O)C(F)(F)C(F)(F)F	inactive	
CCc1c(Br)c(Br)c(Br)c(Br)c1Br	inactive	
NC(=O)C(F)(F)C(F)(F)C(F)(F)C(F)(F)F	inactive	
CC(CCl)OP(=O)(OC(C)CCl)OC(C)CCl (stereo not given)	inactive	
CCCCOCCOCCOC(=O)CCCCC(=O)OCCOCCOCCCC	inactive	
C=C(C)C(=O)OCC(F)(F)C(F)(F)C(F)(F)F	inactive	
O=C(Cl)C(F)(F)C(F)(F)C(F)(F)C(F)(F)C(F)(F)C(F)(F)C(F)(F)C(F)(F)F		55.3 µM (active) and 46.6 µM (active) and 46.1 µM (active)
O=S(=O)(O)C(F)(F)C(F)(F)C(F)(F)C(F)(F)C(F)(F)C(F)(F)C(F)(F)F	inactive	
CCO[Si](CCC(F)(F)C(F)(F)C(F)(F)C(F)(F)C(F)(F)C(F)(F)F)(OCC)OCC	inactive	
O=C(O)C(F)(F)C(F)(F)C(F)(F)C(F)(F)F	inactive	
N=C(N)C(F)(F)C(F)(F)C(F)(F)C(F)(F)C(F)(F)C(F)(F)C(F)(F)F	inactive	
C=CC/C=C/C/C=C/C/C=C/C	inactive	
C=CC(=O)OCC(F)(F)C(F)(F)C(F)(F)C(F)(F)C(F)(F)C(F)(F)C(F)(F)F	inactive	
Cc1ccc(S(=O)(=O)OCC(F)(F)C(F)(F)C(F)(F)C(F)(F)C(F)(F)C(F)F)cc1	inactive	
O=C(CC(=O)C(F)(F)C(F)(F)F)C(F)(F)F	inactive	
O=C(O)C(F)(OC(F)(F)C(F)(OC(F)(F)C(F)(OC(F)(F)C(F)(F)C(F)(F)F)C(F)(F)F)C(F)(F)F)C(F)(F)F (stereo not given)	inactive	
